# Results as given in PMC13541613, “GHT-SELEX demonstrates unexpectedly high intrinsic sequence specificity and complex DNA binding of many human transcription factors”.
# Experiments:
# Assay in all cases: HT-SELEX; 20 mM HEPES pH 7, 140 mM KCl, 5 mM NaCl, 1 mM K2HPO4, 2 mM MgSO4, 100 uM EGTA, ZnSO4, 0.1% Tween20; room temperature, 1 h; high values mean tight binding
# Conditions in all cases: protein: ivt; tags: eGFP (N-terminal); dsDNA, one strand shown
# [1] = target: ZNF721 full-length (Homo sapiens, UniProt Q8TF20-2 1-923)
# Summary of the method: (§1)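 Full-length or DNA-binding-domain forms of a tagged transcription factor were produced in HEK293 lysate or cell-free extract and immobilised on beads. Incubation with a randomized 40-base DNA library ran for 1 h at room temperature in HEPES/KCl low-stringency buffer with Tween20, after which bound DNA was washed, heat-eluted, PCR-amplified over successive cycles and Illumina-sequenced. Binding strength is given as the relative k-mer count in selected reads, higher for tighter binding.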
# [2] = target: ZNF721 DBD1 (Homo sapiens, UniProt Q8TF20-2 29-461)
# Summary of the method: as §1
# [3] = target: ZNF721 DBD2 (Homo sapiens, UniProt Q8TF20-2 395-923)
# Summary of the method: as §1
# ZNF721 DBD2, sequence (Q8TF20 383-911): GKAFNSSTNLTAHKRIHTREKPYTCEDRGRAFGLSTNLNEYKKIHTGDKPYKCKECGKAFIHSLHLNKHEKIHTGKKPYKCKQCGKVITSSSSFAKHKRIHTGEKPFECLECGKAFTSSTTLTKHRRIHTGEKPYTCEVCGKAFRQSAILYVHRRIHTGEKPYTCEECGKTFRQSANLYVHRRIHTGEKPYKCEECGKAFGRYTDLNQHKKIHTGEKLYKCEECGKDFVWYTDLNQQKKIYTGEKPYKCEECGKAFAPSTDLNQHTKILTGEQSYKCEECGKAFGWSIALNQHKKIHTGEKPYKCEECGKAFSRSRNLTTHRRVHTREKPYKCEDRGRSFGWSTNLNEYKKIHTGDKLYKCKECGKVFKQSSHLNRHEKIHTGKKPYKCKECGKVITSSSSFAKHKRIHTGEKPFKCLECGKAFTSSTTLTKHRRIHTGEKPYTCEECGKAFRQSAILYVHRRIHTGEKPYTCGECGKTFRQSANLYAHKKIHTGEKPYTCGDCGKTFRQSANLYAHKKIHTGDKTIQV
# ZNF721 full-length, sequence (Q8TF20 other isoform, or with tags, fused parts or gaps): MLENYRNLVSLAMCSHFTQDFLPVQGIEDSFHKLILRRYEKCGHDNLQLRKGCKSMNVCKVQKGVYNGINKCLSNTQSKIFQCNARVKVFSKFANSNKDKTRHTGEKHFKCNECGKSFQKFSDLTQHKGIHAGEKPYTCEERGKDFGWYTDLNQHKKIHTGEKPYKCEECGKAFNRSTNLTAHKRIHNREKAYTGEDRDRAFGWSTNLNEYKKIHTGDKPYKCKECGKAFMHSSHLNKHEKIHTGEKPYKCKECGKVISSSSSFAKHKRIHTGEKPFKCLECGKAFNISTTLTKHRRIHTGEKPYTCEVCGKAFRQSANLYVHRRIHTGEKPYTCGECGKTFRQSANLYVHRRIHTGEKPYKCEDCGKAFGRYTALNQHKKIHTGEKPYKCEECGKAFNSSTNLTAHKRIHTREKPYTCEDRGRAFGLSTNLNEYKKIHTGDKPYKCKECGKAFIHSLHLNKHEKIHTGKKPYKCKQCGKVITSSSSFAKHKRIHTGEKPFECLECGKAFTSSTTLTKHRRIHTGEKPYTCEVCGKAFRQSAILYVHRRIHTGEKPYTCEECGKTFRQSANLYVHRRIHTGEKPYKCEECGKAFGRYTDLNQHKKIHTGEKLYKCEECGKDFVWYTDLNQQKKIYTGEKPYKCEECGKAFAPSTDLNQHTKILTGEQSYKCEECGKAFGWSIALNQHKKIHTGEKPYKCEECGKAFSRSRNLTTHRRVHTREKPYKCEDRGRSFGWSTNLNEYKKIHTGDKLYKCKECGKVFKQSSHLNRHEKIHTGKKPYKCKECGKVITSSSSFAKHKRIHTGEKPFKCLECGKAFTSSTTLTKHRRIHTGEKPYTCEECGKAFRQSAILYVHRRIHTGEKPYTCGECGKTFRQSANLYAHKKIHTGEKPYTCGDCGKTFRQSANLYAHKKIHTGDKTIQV
# ZNF721 DBD1, sequence (Q8TF20 17-449): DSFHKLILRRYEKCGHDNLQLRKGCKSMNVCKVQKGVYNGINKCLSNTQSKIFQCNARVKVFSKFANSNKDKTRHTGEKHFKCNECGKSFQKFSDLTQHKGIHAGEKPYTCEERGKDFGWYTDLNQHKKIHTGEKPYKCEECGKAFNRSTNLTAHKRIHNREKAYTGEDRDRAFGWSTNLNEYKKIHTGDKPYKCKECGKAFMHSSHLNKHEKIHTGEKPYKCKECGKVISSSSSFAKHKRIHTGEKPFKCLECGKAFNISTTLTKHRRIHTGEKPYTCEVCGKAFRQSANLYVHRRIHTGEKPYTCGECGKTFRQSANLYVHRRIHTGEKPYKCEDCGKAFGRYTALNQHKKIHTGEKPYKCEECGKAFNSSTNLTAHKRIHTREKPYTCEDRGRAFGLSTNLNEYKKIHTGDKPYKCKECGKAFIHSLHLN
sequence,measurement,setting,value
CCTCCCCTCC,binding signal,[1],0.155 relative 10-mer count
same,binding signal,[2],0.00812 relative 10-mer count
same,binding signal,[3],0.0132 relative 10-mer count
AAGCAGTACC,binding signal,[1],0.153 relative 10-mer count
same,binding signal,[2],0.0727 relative 10-mer count
same,binding signal,[3],0.0326 relative 10-mer count
CCCCCTCCCG,binding signal,[1],0.114 relative 10-mer count
same,binding signal,[2],0.00573 relative 10-mer count
same,binding signal,[3],0.00336 relative 10-mer count
GCCCCGCCCC,binding signal,[1],0.124 relative 10-mer count
same,binding signal,[2],0.00436 relative 10-mer count
same,binding signal,[3],0.00156 relative 10-mer count
GCCCCACCGC,binding signal,[1],0.104 relative 10-mer count
same,binding signal,[2],0.00271 relative 10-mer count
same,binding signal,[3],0.00407 relative 10-mer count
CACCACCCTC,binding signal,[1],0.111 relative 10-mer count
same,binding signal,[2],0.00537 relative 10-mer count
same,binding signal,[3],0.00419 relative 10-mer count
CGCCCGCCCC,binding signal,[1],0.126 relative 10-mer count
same,binding signal,[2],0.00408 relative 10-mer count
same,binding signal,[3],0.00144 relative 10-mer count
AAAGAAGCTA,binding signal,[1],0.132 relative 10-mer count
same,binding signal,[2],0.109 relative 10-mer count
same,binding signal,[3],0.00132 relative 10-mer count
CCCCGCCTCC,binding signal,[1],0.175 relative 10-mer count
same,binding signal,[2],0.00738 relative 10-mer count
same,binding signal,[3],0.00216 relative 10-mer count
GGGCGGGGGA,binding signal,[1],0.122 relative 10-mer count
same,binding signal,[2],0.00482 relative 10-mer count
same,binding signal,[3],0.00216 relative 10-mer count
CCCCACCATC,binding signal,[1],0.111 relative 10-mer count
same,binding signal,[2],0.00477 relative 10-mer count
same,binding signal,[3],0.00563 relative 10-mer count
CAGCGTACCC,binding signal,[1],0.239 relative 10-mer count
same,binding signal,[2],0.00229 relative 10-mer count
same,binding signal,[3],0.41 relative 10-mer count
CCCCACCGCC,binding signal,[1],0.28 relative 10-mer count
same,binding signal,[2],0.0114 relative 10-mer count
same,binding signal,[3],0.00635 relative 10-mer count
CCACCCCCGA,binding signal,[1],0.104 relative 10-mer count
same,binding signal,[2],0.00298 relative 10-mer count
same,binding signal,[3],0.00264 relative 10-mer count
CCCCGACCAC,binding signal,[1],0.111 relative 10-mer count
same,binding signal,[2],0.00422 relative 10-mer count
same,binding signal,[3],0.00395 relative 10-mer count
CGTCCCCACC,binding signal,[1],0.115 relative 10-mer count
same,binding signal,[2],0.00541 relative 10-mer count
same,binding signal,[3],0.00467 relative 10-mer count
AGGGTGGGGG,binding signal,[1],0.202 relative 10-mer count
same,binding signal,[2],0.0102 relative 10-mer count
same,binding signal,[3],0.00563 relative 10-mer count
CACCTCCCCC,binding signal,[1],0.188 relative 10-mer count
same,binding signal,[2],0.00798 relative 10-mer count
same,binding signal,[3],0.00443 relative 10-mer count
CCAACCCCAC,binding signal,[1],0.128 relative 10-mer count
same,binding signal,[2],0.00482 relative 10-mer count
same,binding signal,[3],0.00288 relative 10-mer count
AGGGTGGTGG,binding signal,[1],0.142 relative 10-mer count
same,binding signal,[2],0.00642 relative 10-mer count
same,binding signal,[3],0.00455 relative 10-mer count
ACACTTCATA,binding signal,[1],0.548 relative 10-mer count
same,binding signal,[2],0.649 relative 10-mer count
same,binding signal,[3],0.00144 relative 10-mer count
ACAGCGTACC,binding signal,[1],0.193 relative 10-mer count
same,binding signal,[2],0.00115 relative 10-mer count
same,binding signal,[3],0.259 relative 10-mer count
CCAAAAAAAA,binding signal,[1],0.211 relative 10-mer count
same,binding signal,[2],0.0171 relative 10-mer count
same,binding signal,[3],0.0966 relative 10-mer count
CCAACCCCCA,binding signal,[1],0.13 relative 10-mer count
same,binding signal,[2],0.00486 relative 10-mer count
same,binding signal,[3],0.00168 relative 10-mer count
GCAAAAAAAA,binding signal,[1],0.118 relative 10-mer count
same,binding signal,[2],0.0105 relative 10-mer count
same,binding signal,[3],0.056 relative 10-mer count
CCCGACCACC,binding signal,[1],0.125 relative 10-mer count
same,binding signal,[2],0.00491 relative 10-mer count
same,binding signal,[3],0.00372 relative 10-mer count
GCCACCCACC,binding signal,[1],0.147 relative 10-mer count
same,binding signal,[2],0.00605 relative 10-mer count
same,binding signal,[3],0.00312 relative 10-mer count
CGCCCCCTCC,binding signal,[1],0.135 relative 10-mer count
same,binding signal,[2],0.00605 relative 10-mer count
same,binding signal,[3],0.00407 relative 10-mer count
GTGGGTGGGA,binding signal,[1],0.137 relative 10-mer count
same,binding signal,[2],0.00729 relative 10-mer count
same,binding signal,[3],0.00563 relative 10-mer count
ACCCCCAACC,binding signal,[1],0.12 relative 10-mer count
same,binding signal,[2],0.00468 relative 10-mer count
same,binding signal,[3],0.00479 relative 10-mer count
AGCGTCTCCA,binding signal,[1],0.271 relative 10-mer count
same,binding signal,[2],0.0472 relative 10-mer count
same,binding signal,[3],0.388 relative 10-mer count
CACGCCCCAC,binding signal,[1],0.11 relative 10-mer count
same,binding signal,[2],0.00326 relative 10-mer count
same,binding signal,[3],0.00455 relative 10-mer count
ACCTCCCCAC,binding signal,[1],0.108 relative 10-mer count
same,binding signal,[2],0.00422 relative 10-mer count
same,binding signal,[3],0.0036 relative 10-mer count
CACCACCCAC,binding signal,[1],0.206 relative 10-mer count
same,binding signal,[2],0.0105 relative 10-mer count
same,binding signal,[3],0.0119 relative 10-mer count
AAGGCATACC,binding signal,[1],0.13 relative 10-mer count
same,binding signal,[2],0.00183 relative 10-mer count
same,binding signal,[3],0.114 relative 10-mer count
CCATCCACCC,binding signal,[1],0.109 relative 10-mer count
same,binding signal,[2],0.00578 relative 10-mer count
same,binding signal,[3],0.00467 relative 10-mer count
CCGCCCACCA,binding signal,[1],0.143 relative 10-mer count
same,binding signal,[2],0.00477 relative 10-mer count
same,binding signal,[3],0.00156 relative 10-mer count
ACCCTCCCCA,binding signal,[1],0.105 relative 10-mer count
same,binding signal,[2],0.00509 relative 10-mer count
same,binding signal,[3],0.00515 relative 10-mer count
AAACAAGCAG,binding signal,[1],0.212 relative 10-mer count
same,binding signal,[2],0.00908 relative 10-mer count
same,binding signal,[3],0.149 relative 10-mer count
GCCTCCCCCC,binding signal,[1],0.115 relative 10-mer count
same,binding signal,[2],0.00518 relative 10-mer count
same,binding signal,[3],0.00791 relative 10-mer count
GAAAACAGCA,binding signal,[1],0.299 relative 10-mer count
same,binding signal,[3],0.388 relative 10-mer count
AAACAGGGTA,binding signal,[1],0.175 relative 10-mer count
same,binding signal,[3],0.22 relative 10-mer count
GCAACACTGC,binding signal,[1],0.135 relative 10-mer count
same,binding signal,[3],0.238 relative 10-mer count
ACAGGGTATC,binding signal,[1],0.137 relative 10-mer count
same,binding signal,[3],0.2 relative 10-mer count
CCCACCACCC,binding signal,[1],0.562 relative 10-mer count
same,binding signal,[2],0.0272 relative 10-mer count
same,binding signal,[3],0.00635 relative 10-mer count
ATAAAAACAG,binding signal,[1],0.11 relative 10-mer count
same,binding signal,[3],0.148 relative 10-mer count
ACAGAGTACC,binding signal,[1],0.123 relative 10-mer count
same,binding signal,[3],0.152 relative 10-mer count
CGCTGTTTTC,binding signal,[1],0.221 relative 10-mer count
same,binding signal,[3],0.356 relative 10-mer count
CACCCGCCCC,binding signal,[1],0.188 relative 10-mer count
same,binding signal,[2],0.0066 relative 10-mer count
same,binding signal,[3],0.00108 relative 10-mer count
CTCCCCCCCA,binding signal,[1],0.117 relative 10-mer count
same,binding signal,[2],0.005 relative 10-mer count
same,binding signal,[3],0.00587 relative 10-mer count
AAAAACAGGA,binding signal,[1],0.104 relative 10-mer count
same,binding signal,[3],0.113 relative 10-mer count
AAACAGGGTT,binding signal,[1],0.271 relative 10-mer count
same,binding signal,[3],0.368 relative 10-mer count
AACAAAACAG,binding signal,[1],0.206 relative 10-mer count
same,binding signal,[3],0.223 relative 10-mer count
AAAAAAACAG,binding signal,[1],0.967 relative 10-mer count
same,binding signal,[3],0.753 relative 10-mer count
AAACAGTGTC,binding signal,[1],0.116 relative 10-mer count
same,binding signal,[3],0.209 relative 10-mer count
CTCCCGCCCC,binding signal,[1],0.136 relative 10-mer count
same,binding signal,[2],0.00596 relative 10-mer count
same,binding signal,[3],0.00192 relative 10-mer count
ATGCTGTTTC,binding signal,[1],0.143 relative 10-mer count
same,binding signal,[3],0.178 relative 10-mer count
GAAAAACAGC,binding signal,[1],0.265 relative 10-mer count
same,binding signal,[3],0.324 relative 10-mer count
AAAAGCAGGG,binding signal,[1],0.207 relative 10-mer count
same,binding signal,[3],0.218 relative 10-mer count
AATAAAACAG,binding signal,[1],0.132 relative 10-mer count
same,binding signal,[3],0.168 relative 10-mer count
CTGTTTTTTC,binding signal,[1],0.357 relative 10-mer count
same,binding signal,[3],0.365 relative 10-mer count
ACAAAACAGC,binding signal,[1],0.249 relative 10-mer count
same,binding signal,[3],0.272 relative 10-mer count
AACAGCGTAC,binding signal,[1],0.19 relative 10-mer count
same,binding signal,[3],0.275 relative 10-mer count
CAGTGTTGCC,binding signal,[1],0.253 relative 10-mer count
same,binding signal,[3],0.686 relative 10-mer count
AAACACTGTT,binding signal,[1],0.135 relative 10-mer count
same,binding signal,[3],0.266 relative 10-mer count
ACAGCATCCC,binding signal,[1],0.114 relative 10-mer count
same,binding signal,[3],0.088 relative 10-mer count
AAACAGCAGT,binding signal,[1],0.106 relative 10-mer count
same,binding signal,[3],0.159 relative 10-mer count
ACAGCATACC,binding signal,[1],0.516 relative 10-mer count
same,binding signal,[3],0.692 relative 10-mer count
ACAGCGTTTC,binding signal,[1],0.253 relative 10-mer count
same,binding signal,[3],0.448 relative 10-mer count
AAACAGCGTT,binding signal,[1],0.388 relative 10-mer count
same,binding signal,[3],0.648 relative 10-mer count
ACAAAAACAG,binding signal,[1],0.13 relative 10-mer count
same,binding signal,[3],0.173 relative 10-mer count
AAAACAGTGT,binding signal,[1],0.495 relative 10-mer count
same,binding signal,[3],0.712 relative 10-mer count
CGAAAAACAG,binding signal,[1],0.174 relative 10-mer count
same,binding signal,[3],0.222 relative 10-mer count
CAGCCCCACC,binding signal,[1],0.116 relative 10-mer count
same,binding signal,[2],0.00349 relative 10-mer count
same,binding signal,[3],0.0291 relative 10-mer count
GAAACGCTGC,binding signal,[1],0.102 relative 10-mer count
same,binding signal,[3],0.169 relative 10-mer count
AAAGCGTACC,binding signal,[1],0.109 relative 10-mer count
same,binding signal,[2],0.0281 relative 10-mer count
same,binding signal,[3],0.0144 relative 10-mer count
CAGCATCTCC,binding signal,[1],0.126 relative 10-mer count
same,binding signal,[3],0.214 relative 10-mer count
AACAGCATGA,binding signal,[1],0.198 relative 10-mer count
same,binding signal,[2],0.00188 relative 10-mer count
same,binding signal,[3],0.308 relative 10-mer count
AACAGCATAC,binding signal,[1],0.51 relative 10-mer count
same,binding signal,[3],0.709 relative 10-mer count
CAGAAAACAG,binding signal,[1],0.147 relative 10-mer count
same,binding signal,[3],0.264 relative 10-mer count
CAGTGTCTCC,binding signal,[1],0.213 relative 10-mer count
same,binding signal,[3],0.552 relative 10-mer count
ACAGCATGAC,binding signal,[1],0.209 relative 10-mer count
same,binding signal,[3],0.295 relative 10-mer count
